Data on 62 molecules can be found in paper PMC8769072, “Proteome‐scale mapping of binding sites in the unstructured regions of the human proteome” (Molecular Systems Biology, 2022).

Sequence of AP2B1 700-937, P63010 (P63010 700-937): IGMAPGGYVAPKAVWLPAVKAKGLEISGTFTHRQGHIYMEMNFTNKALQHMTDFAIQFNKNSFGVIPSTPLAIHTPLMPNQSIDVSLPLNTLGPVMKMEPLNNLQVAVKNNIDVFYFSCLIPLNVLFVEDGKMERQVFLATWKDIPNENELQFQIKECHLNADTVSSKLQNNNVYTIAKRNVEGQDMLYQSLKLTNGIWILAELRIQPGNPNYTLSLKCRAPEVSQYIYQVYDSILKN
Sequence of ANKRA2 142-313, Q9H9E1 (Q9H9E1 142-313): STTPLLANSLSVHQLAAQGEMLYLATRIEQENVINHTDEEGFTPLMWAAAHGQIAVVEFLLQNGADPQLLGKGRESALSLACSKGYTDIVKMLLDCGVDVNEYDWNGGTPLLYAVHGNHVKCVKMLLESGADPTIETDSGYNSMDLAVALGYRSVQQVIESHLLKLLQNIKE

PQPKLPYLPTFPFSMP [NOBOX, O60393]: the “selected by phage display” value in the assay with ANKRA2 142-313, Q9H9E1 was “confidence 2 (active)”.
As to APPFPQSTFTPWASWV [SPATA31E1, Q6ZUB1], the “selected by phage display” value in the assay with AP2B1 700-937, P63010 was “confidence 3 (active)”.
Same read-out and setting: with EWLYGGPWDVHVHSDL [FIP1L1, Q6UN15] the entry was “confidence 2 (active)”; with TGQDIAPRDSPEWVAF [FRMPD1, Q5SYB0], “confidence 3 (active)”.
Same read-out and setting: to MGGAAASWAGWAVTGV [SCYL1, Q96KG9] belongs “confidence 3 (active)”.
Same read-out and setting: with AEPFSSSSPTPLFPWF [KMT2A, Q03164] the entry was “confidence 2 (active)”; with WDVPAWESTQHPWPVA [ZNF786, Q8N393], “confidence 4 (active)”.
Regarding WPASWGFPDASSTVPS [Q96NJ1], in the assay with AP2B1 700-937, P63010, the “selected by phage display” value was “confidence 2 (active)”.
Regarding WSHWEDSALPPPSLRP [RHBDD3, Q9Y3P4], the “selected by phage display” value with AP2B1 700-937, P63010 was “confidence 3 (active)”.
Consider FDWSSFKPMGFEVSFL [ZNF292, O60281], for which the “selected by phage display” value in the assay with AP2B1 700-937, P63010 is “confidence 2 (active)”.
On the same count and under the same terms, to NSISEPKGNPLAWQAF belongs “confidence 3 (active)”.
With VAAGWWAFAPPALQVL [SLCO4A1, Q96BD0], the “selected by phage display” value in the assay with AP2B1 700-937, P63010 is “confidence 2 (active)”.
Regarding FTKVEHWSSFAALPWG [SLC35F4, A4IF30], the “selected by phage display” value with AP2B1 700-937, P63010 was “confidence 2 (active)”.
Same read-out and setting: with SWEAFDSHGQESSGQL [F8A3, P23610] the entry was “confidence 2 (active)”.
In the case of SMLKLPDLPQNSVKLQ [KIAA0586, Q9BVV6], in the assay with ANKRA2 142-313, Q9H9E1, the “selected by phage display” value was “confidence 3 (active)”.
As for TQAQAALNFGWAFSWL [C12orf71, A8MTZ7], in the assay with AP2B1 700-937, P63010, the “selected by phage display” value was “confidence 2 (active)”.
As to EEEMEVPVLPKISLPI [NUP153, P49790], the “selected by phage display” value in the assay with ANKRA2 142-313, Q9H9E1 was “confidence 2 (active)”.
On the same count and under the same terms, to YTSPSLPNISLGLQAT [HDAC5, Q9UQL6] belongs “confidence 4 (active)”.
ELLTVPDGWKEPAFSK [KRR1, Q13601]: in the assay with AP2B1 700-937, P63010, the “selected by phage display” value is “confidence 3 (active)”.
For AESSQAVMSLPKLQQV [ZNF362, Q5T0B9], the “selected by phage display” value with ANKRA2 142-313, Q9H9E1 was “confidence 4 (active)”.
For the molecule SQEDWTTFTHDRIRQL [INPPL1, O15357], the “selected by phage display” value with AP2B1 700-937, P63010 was “confidence 2 (active)”.
Same read-out and setting: with DPGAMEPWALPTWHSW [TSPOAP1, O95153] the entry was “confidence 2 (active)”.
On to TESWMSPLAWLEKGVN [SPAG5, Q96R06], for which the “selected by phage display” value with AP2B1 700-937, P63010 was “confidence 2 (active)”.
The same measure, in the same setting: to MSGWAEGPRMLSWAPF [TSPO2, Q5TGU0] belongs “confidence 3 (active)”.
As to VGLPLPPTLPSLIPFI [SALL1, Q9NSC2], in the assay with ANKRA2 142-313, Q9H9E1, the “selected by phage display” value was “confidence 2 (active)”.
Turning to DSALSLPPLSLPHPHP [NTM-AS1, Q6ZSK4], the “selected by phage display” value with ANKRA2 142-313, Q9H9E1 is “confidence 3 (active)”.
For the molecule DSDGHTDAFVAYFADG [BBS5, Q8N3I7], the “selected by phage display” value with AP2B1 700-937, P63010 was “confidence 2 (active)”.
Turning to EKSPTDWALFTYEGNS [DBNL, Q9UJU6], the “selected by phage display” value in the assay with AP2B1 700-937, P63010 was “confidence 2 (active)”.
On to EKPVPTLPQFTMGPNV [EFNA3, P52797], for which the “selected by phage display” value in the assay with ANKRA2 142-313, Q9H9E1 was “confidence 3 (active)”.
Consider HERDPWYSWDQPGLRL [NDUFB8, O95169], for which, in the assay with AP2B1 700-937, P63010, the “selected by phage display” value was “confidence 3 (active)”.
Still for that read-out and setting: to EATEEGWASFSAELSH [OBSCN, Q5VST9] belongs “confidence 4 (active)”; to LSHLGQVEPVPWADAF [ANKRD11, Q6UB99], “confidence 2 (active)”; to WGEPWGEPSTPATTVD [TNRC6A, Q8NDV7], “confidence 2 (active)”.
The same measure, in the same setting: to VPVWEPQDWQQQLVNI [NTHL1, P78549] belongs “confidence 3 (active)”.
Consider VFPRPVLPSLTVSRVI [C16orf46, Q6P387], for which, in the assay with ANKRA2 142-313, Q9H9E1, the “selected by phage display” value was “confidence 4 (active)”.
On to ASSPVNWAAPWANAMN [TEX13C, A0A0J9YWL9], for which the “selected by phage display” value in the assay with AP2B1 700-937, P63010 is “confidence 3 (active)”.
Same read-out and setting: to NFADFSQFEVFAASNV [REPS1, Q96D71] belongs “confidence 3 (active)”; to PWTAFPKPSNSQPTSP [CGNL1, Q0VF96], “confidence 3 (active)”; to ITAWEAGWNVTNAIQG [SLC32A1, Q9H598], “confidence 3 (active)”.
As to AAKPSLPALDPMSMLF [TSHZ3, Q63HK5], the “selected by phage display” value with ANKRA2 142-313, Q9H9E1 is “confidence 3 (active)”.
As to TVGKNHEWNWAFVAFT [SLC9A2, Q9UBY0], the “selected by phage display” value with AP2B1 700-937, P63010 was “confidence 2 (active)”.
Turning to NLRLPSLDEQVIPARL [Q5PR19], in the assay with ANKRA2 142-313, Q9H9E1, the “selected by phage display” value was “confidence 2 (active)”.
In the case of PGTLLPTPGLPQFPSA [OTP, Q5XKR4], in the assay with ANKRA2 142-313, Q9H9E1, the “selected by phage display” value was “confidence 2 (active)”.
Still for that read-out and setting: with MSARPSLPPLPAKPAG [SERTAD4-AS1, Q5TG53] the entry was “confidence 2 (active)”; with MPPSQLQLPTLPLVMV [FOXP3, Q9BZS1], “confidence 2 (active)”.
With RGVEWAAFGRDLFLAS [ELP2, Q6IA86], in the assay with AP2B1 700-937, P63010, the “selected by phage display” value was “confidence 3 (active)”.
On the same count and under the same terms, to PWVPNWELGEPPGNAP [ZNF831, Q5JPB2] belongs “confidence 3 (active)”; to WQAFESQPAAPAVPMN, “confidence 2 (active)”; to WTAWEADALFMQRDVY [ZNF532, Q9HCE3], “confidence 3 (active)”.
Consider VELPALPSLPTLPTLP [PRX, Q9BXM0], for which the “selected by phage display” value in the assay with ANKRA2 142-313, Q9H9E1 was “confidence 2 (active)”.
Regarding PEWEVAAPWGSVGPGA [GPR179, Q6PRD1], the “selected by phage display” value in the assay with AP2B1 700-937, P63010 was “confidence 2 (active)”.
On the same count and under the same terms, to SANADFANFDAFGQSS [AGFG1, P52594] belongs “confidence 3 (active)”; to LNSPAWEASGLHWSSL [GNAS, P84996], “confidence 3 (active)”.
As for ESFGGGFADFSTLSKV [EPS15, P42566], the “selected by phage display” value with AP2B1 700-937, P63010 is “confidence 3 (active)”.
On the same count and under the same terms, with EERLRGWEAFLNAPEA [HTATSF1, O43719] the entry was “confidence 2 (active)”.
For the molecule LPNLPNLNLNLPAPHI [GORASP2, Q9H8Y8], the “selected by phage display” value with ANKRA2 142-313, Q9H9E1 is “confidence 2 (active)”.
Same read-out and setting: to QASLQAMSLPELSGAL [ANKS3, Q6ZW76] belongs “confidence 2 (active)”.
Still for that read-out and setting: to ALLLPDLSLHVPPGGA [ZNF513, Q8N8E2] belongs “confidence 2 (active)”.
Regarding NPGLSWTDWPEPSLLE [PHF7, Q9BWX1], the “selected by phage display” value with AP2B1 700-937, P63010 is “confidence 3 (active)”.
As to EPSTTPNNWADFSSTW [ITSN1, Q15811], the “selected by phage display” value in the assay with AP2B1 700-937, P63010 is “confidence 4 (active)”.
In the case of AGLGGPVDFSDLPWPL [ARNTL, O00327], in the assay with AP2B1 700-937, P63010, the “selected by phage display” value is “confidence 2 (active)”.
With SWAAFGDQQATESHHR [AFTPH, Q6ULP2], in the assay with AP2B1 700-937, P63010, the “selected by phage display” value is “confidence 3 (active)”.
